# This excerpt belongs to a sample that is enriched for hits.
# Integrin act MD: qHTS for Activators of Integrin-Mediated Alleviation for Muscular Dystrophy | alpha7betagal myoblasts, beta-gal FDG fluorescence, 48 h | Potency, µM (top dose mostly 38.3 µM), without a hit: top-dose activation, hits mostly activators | actives 0.064% (n = 350,000) | AID 624291, 2012;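 also: potency is read from the fitted curve at half-maximal effect; 100% = response of the positive control SU9516; nearly all actives have a fitted effect of over 60% in size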
#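 Alpha7betagal+/- myoblasts (passage 13) were plated 16-24 hr, then exposed to compounds (1:260 dilution of DMSO stock) for 48 hours at 37C. After MPER lysis, β-galactosidase reporter activity was read as FDG fluorescence (ex 480/em 540) after 30 minutes.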
# VP16 counter: VP16 counterscreen qHTS for inhibitors of ROR gamma transcriptional activity; Potency, µM (top dose mostly 53.6 µM), for the others: at the highest dose activity, negative = inhibition, actives largely listed as inhibitors; Drosophila S2 Gal4-VP16 UAS-luciferase, luminescence, 20 h; actives 3.5% (n = 310,000);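 also: Gal4-VP16 expression switched on by copper sulfate through the metallothionein promoter; potency is read from the fitted curve at half-maximal effect; % is scaled to controls: 0 for no effect and ±100 for the full control effect; nearly all actives have a fitted effect of over 50% in size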
# ERG Ets-DNA blk: qHTS for Small Molecule Inhibitors of the ERG Ets/DNA interaction; Potency, µM (series often up to 76.9 µM), without a hit: at the highest dose FP activity, negative = inhibition, usual class: inhibitors; actives 0.028% (n = 370,000); fluorescence polarization, His-ERG Ets domain / labelled DNA; active = well fitted inhibition curve with a large enough effect in the polarisation, with a control signal flat; inconclusive = small, poorly fitted or top-dose-only effect, or effect the other way, or a change in a side signal; inactive = no such curve, though single readings can be large or run the other way; the % refers to the polarisation;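 also: polarization taken with two DNA probes labelled with fluorescein and Texas red; potency is read from the fitted curve at half-maximal effect; % of control where 0% means no effect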
#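 His-tagged ERG Ets domain (1 uM in the protein solution; 300mM KCl, 50mM Tris-HCl, 1mM EDTA, 1mM DTT, pH 7.5) received compound, then a probe mix of 5 nM fluorescein-DNA and 100nM Texas-615-DNA. Fluorescence polarization was read for both dyes.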
# RORgamma inh: qHTS for inhibitors of ROR gamma transcriptional activity; actives 5.4% (n = 310,000); Drosophila S2 Gal4-RORgamma UAS-luciferase reporter, 20 h; Potency, µM (doses to about 53.6 µM), for inactives: at the highest dose activity change, negative = inhibition, usual class: inhibitors; also: potency is read from the fitted curve at half-maximal effect; % is scaled to controls: 0 for no effect and ±100 for the full control effect; nearly all actives have a fitted effect of over 60% in size
# Target sequence (P51450 whole entry, looked up, the tested form may be a part): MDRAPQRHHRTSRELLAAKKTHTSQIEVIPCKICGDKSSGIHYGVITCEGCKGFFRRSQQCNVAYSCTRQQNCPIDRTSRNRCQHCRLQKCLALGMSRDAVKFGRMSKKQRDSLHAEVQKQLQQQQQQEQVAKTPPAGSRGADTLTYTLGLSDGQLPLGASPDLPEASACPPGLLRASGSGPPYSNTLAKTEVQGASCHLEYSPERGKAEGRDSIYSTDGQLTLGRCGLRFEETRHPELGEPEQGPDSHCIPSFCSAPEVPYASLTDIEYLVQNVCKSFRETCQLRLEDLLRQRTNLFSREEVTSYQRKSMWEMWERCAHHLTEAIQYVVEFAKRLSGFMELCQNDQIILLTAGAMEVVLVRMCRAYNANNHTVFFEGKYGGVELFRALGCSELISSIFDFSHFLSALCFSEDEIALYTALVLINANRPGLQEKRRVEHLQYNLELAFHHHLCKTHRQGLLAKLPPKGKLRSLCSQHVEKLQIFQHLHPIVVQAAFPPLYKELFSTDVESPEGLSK
#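 Compounds are pin-transferred onto Drosophila Schneider cells expressing a copper-inducible Gal4–ROR gamma transactivation domain fusion. After 1 hr, copper sulfate is added to 700 uM final; luciferase is read 20 hr later.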
# Giardia kill: Small Molecules that selectively kill Giardia lamblia: qHTS; activity change, % at 7.66 µM, hits read low; actives 0.15% (n = 340,000); Giardia lamblia trophozoite viability; in the data active = activity change below about -80%; inconclusive = between about -30% and that limit;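 also: parasites exposed to compound for two days anaerobically before the ATP read; % is scaled to controls: 0 for no effect and ±100 for the full control effect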
#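 Compounds were tested on trophozoites seeded at 100 cells/well and held 48 hrs at 37 deg C anaerobically. An ATP-based luminescent kit measured the remaining live cells.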
# Active calls of the source: *; ? = inconclusive; . = no result shown; [ ] = dose if it differs, or a comment. Unless noted, calls follow the shape of the dose curve; as a rule, active = well fitted curve in the direction sought with a large enough effect; inconclusive = small, poorly fitted or top-dose-only effect, or another doubt; inactive = no such curve, though single readings can be large; an effect the other way counts as inactive or inconclusive.
SMILES,Integrin act MD,VP16 counter,ERG Ets-DNA blk,RORgamma inh,Giardia kill
O=C(CN1CCN(c2ccccc2)CC1)Nc1ccccc1Cl,13%,23%,2%,21%,5
COc1cc([N+](=O)[O-])cc(CN2CCCCC2)c1O,10%,-6%,-13%,34%,11
COC(=O)c1c(-c2ccc(C)cc2)csc1NC(=S)NC(=O)c1ccc(F)cc1,5%,5µM*,-15%,2.5µM*,9
CCn1c(=O)c(C(=O)NCc2ccc(F)cc2)c(O)c2ccccc21,39%,?,5%,13µM*,-6
CCOc1cc(NC(=S)Nc2cccc(OC)c2)c(OCC)cc1NC(=O)C(C)C,-41%,?,4%,8.9µM*,14
CCN(CC)C(=S)SC1CCCCN(C(=O)c2ccccc2)C1=O (centres undefined),?,-2%,4%,-26%,10
COc1ccc(CCNC(=O)CSc2n[nH]c(-c3ccccc3Cl)n2)cc1OC,.,.,-2%,.,.
Cc1ccc2oc(C(F)(F)C(F)F)cc(=O)c2c1,21%,1%,5%,1%,-1
COc1ccc(-c2nnc(SCC(=O)Nc3ccc(C)c(Cl)c3)nc2-c2ccc(OC)c(OC)c2)cc1OC,.,.,9%,.,.
CC(C)Oc1cccc(C(=O)NC(=S)N2CCN(c3ccc(C(F)(F)F)cc3[N+](=O)[O-])CC2)c1,-14%,1.1µM*,-3%,0.45µM*,-1
O=C(CCCN1C(=O)/C(=C/c2ccccc2)SC1=S)Nc1ccccc1O,-34%,?,24%,4.5µM*,3
O=C(Nc1ncc(Cc2cccc(Cl)c2)s1)c1cccs1,-35%,16µM*,1%,7.1µM*,7
COc1ccccc1N1CN(CCc2ccccc2)CNC1=S,?,?,4%,4%,-16
COc1ccc(-c2noc(N3CCN(c4cccc(C)c4C)CC3)n2)cc1OC,.,.,7%,.,.
CCCCn1c(SCc2ccc(C(=O)OC)o2)nc2cc(S(N)(=O)=O)ccc21,-45%,10µM*,.,-16%,16
O=C(NC(=S)Nc1cccc(C(F)(F)F)c1)c1ccc2nonc2c1,-6%,10µM*,-1%,3.2µM*,0
CC(=O)N1CCc2cc(S(=O)(=O)Nc3ccc(C)cc3)ccc21,11%,-23%,-7%,?,-5
O=C(/C=C/c1ccco1)NC(=S)Nc1nc(-c2ccc3ccccc3c2)cs1,6%,?,0%,7.9µM*,?
CCOC(=O)CNC(c1ccccc1)c1cc(Br)ccc1NC(=O)CCN1CCOCC1 (centres undefined),-66%,8.9µM*,-2%,?,-25
Fc1cc(Br)ccc1NC(=S)Nc1ccccc1,-27%,?,3%,?,-15
S=C(NCCc1ccccc1)NC1CCCCCC1,8%,9%[0.365 µM],-5%,2.8µM*,-17
Cc1ccc(S(=O)(=O)N2CCOCC2)cc1C(=O)N1CCN(S(=O)(=O)c2ccccc2F)CC1,32%,.,-3%,.,-18
Cc1ccc(S(=O)(=O)Nc2cc(C)cn(Cc3ccc(F)cc3)c2=O)cc1,-10%,18µM*,21%,?,8
O=C(O)CC/C=C\CC[C@@H]1[C@@H](N2CCCCC2)[C@@H](O)C[C@@H]1OCc1ccc(-c2ccccc2)cc1,.,-2%,.,11%,.
O=[N+]([O-])c1ccc2[nH]c(O)c(N=NC(=S)NCC3CCCO3)c2c1 (centres undefined),-9%,?,-3%,4µM*,-14
SMILES,Integrin act MD,VP16 counter,ERG Ets-DNA blk,RORgamma inh,Giardia kill
COc1ccccc1NC(=S)NC(=O)CCc1ccccc1,-3%,10µM*,6%,13µM*,-16
O=C(NC(=S)Nc1ccc(F)cc1)C1CCCCC1,-19%,10µM*,4%,8.9µM*,25
CC1(C)C[C@](C)(C(=O)c2ccccc2)C=C1c1ccccc1,.,6%,.,4%,.
NCCNC(=O)c1ccc(Cl)cn1,.,-8%,.,4%,.
Cc1cc(C(=O)Nc2nc3ccc(S(C)(=O)=O)cc3s2)c(C)o1,5%,?,4%,1.1µM*,-13
CNC(=O)NC(=O)C(C)OC(=O)CCCSc1nc2ccccc2s1 (centres undefined),-9%,4.5µM*,6%,7.1µM*,8
Cc1c(Cl)cccc1NC(=S)NC1CCN(Cc2ccccc2)CC1,-36%,-95%,-1%,10µM*,15
COc1ccc2cc(-c3cc(C(=O)OCC(=O)Nc4c(C)n(C)n(-c5ccccc5)c4=O)c4ccccc4n3)ccc2c1,33%,?,-2%,7.1µM*,-94*
COc1cc(C(=O)Nc2ccc(NC(=O)c3cccc(Cl)c3)nc2)cc(OC)c1OC,20%,19%,14%,13%,-11
O=C1CS(=O)(=O)C2(C(=O)N(Cc3ccccc3Cl)c3ccccc32)N1c1ccc(F)cc1 (centres undefined),.,.,-1%,.,.
COc1ccc(NS(=O)(=O)c2ccc(NC(C)=O)cc2)c(OC)c1,12%,1%,1%,14%,-12
O=C(/C=C/c1cccc(F)c1)Nc1cc(S(=O)(=O)N2CCOCC2)ccc1Cl,12%,.,-8%,.,-7
C=CCn1c(O)c(N=NC(=O)CNC(=O)Cc2ccccc2)c2ccccc21,-40%,-22%,-9%,-26%,-13
COC(=O)c1ccccc1NC(=O)Oc1ccc(C(C)C)cc1,16%,-1%,-8%,10%,-11
CCCCNS(=O)(=O)c1ccc(C)c(-c2nnc3c4ccccc4c(C)nn23)c1,.,.,9%,.,.
O=C(C1CCC1)N(CCc1ccccc1)Cc1nc2ccccc2c(=O)[nH]1,-25%,7.9µM*,-1%,1.8µM*,6
COc1ccc(NC(=O)CSc2oc(-c3ccco3)nc2S(=O)(=O)c2ccc(Br)cc2)c(OC)c1,.,.,-3%,.,.
CCc1ccc(-n2c(C)n[nH]c2=S)cc1,6%,?,6%,10µM*,0
Cc1cccc(NC(=S)NC2CCCCCC2)c1C,-31%,7.1µM*,1%,3.2µM*,-18
CC1=NN(C(N)=S)C(=O)C1N=Nc1cccc(C(=O)O)c1 (centres undefined),-4%,?,3%,11µM*,6
C/C=N/NC(=O)c1cc(Br)ccc1O,11%,?,3%,11µM*,-17
N#C/C(=C/c1ccccc1[N+](=O)[O-])c1nnc2n1CCCCC2,0%,-5%,2%,-7%,-10
S=C(NCc1ccccc1)Nc1cccc2ccccc12,-20%,5.6µM*,19%,3.2µM*,3
CC1(C)ON(C2CCCCC2)[C@H]2c3nc4ccccc4n3C[C@H]21,-5%,-1%,1%,14µM*,-20
COc1ccc(C(=O)N/N=C/c2cc(Br)ccc2O)cc1OC,-4%,4.5µM*,13%,3.2µM*,0
COC(=O)/C(=N/Nc1ccccc1OC)N1CCCc2ccccc21,11%,1%,-5%,26%,6
O=C(CCN1C(=O)c2ccccc2C1=O)NC(=S)Nc1cccc(Cl)c1,7%,?,14%,11µM*,-20
O=C(C=Cc1ccccc1)c1c[nH]c2ccccc2c1=O,-68%,.,6%,.,5
CCOc1ccc(CNC(=S)Nc2ccccc2)cc1Cl,-37%,5.6µM*,0%,5.6µM*,7
COc1ccc2[nH]cc(CCNc3ncncc3-c3ccc(N(C)C)cc3)c2c1,.,-1%,.,9%,.

# Assay outcomes (PubChem)
